# Where “and” joins values, the source holds several entries; their conditions need not be identical. Equal entries are not always repeated. Records with an inconclusive call do not appear. Where a call stands in place of a potency, no number is given. The source holds several records for some structures; these can differ, active in one and inactive in another. Calls of active or inactive are those of the source. Calls follow the shape of the full dose curve.
# Molecular target: 5-hydroxytryptamine receptor 2A (Homo sapiens) (UniProt P28223)
# Test: 5-hydroxytryptamine receptor 2A (HTR2A) small molecule antagonists, cell-based qHTS assay (AID 1963586); also: nearly all actives have a fitted effect of over 45% in size
# Details: HTR2A-CHO cells, DOI-induced calcium flux, fluorescence; series mostly up to 61.5 µM; activity, negative = inhibition: at the top concentration
# Text: National Center for Advancing Translational Sciences [NCATS]
# Division of Preclinical Innovation [DPI]
# U.S. Environmental Protection Agency [EPA]
# National Institutes of Environmental Health Sciences [NIEHS]
# National Toxicology Program [NTP]
# U.S. Food and Drug Administration [FDA]
# The HTR2A receptor is a subtype of the 5-HT2 receptor that belongs to the serotonin receptor family and is a G protein-coupled receptor (GPCR). The HTR2A-CHO cell line stably expressing human 5-hydroxytryptamine receptor 2A (HTR2A) can be used for screening antagonists of interactions between 5-HT2 and its ligands. The HTR2A-CHO calcium flux assay is a homogeneous fluorescence-based assay for detecting the intracellular calcium level using FDSS kinetic plate reader system.
# Tox21 Assay Protocol Summary:
# HTR2A-CHO cells were dispensed at 2000 cells/3uL/well in 1536-well black-clear bottom plates using a Multidrop Dispenser. After the assay plates were incubated at a 37 C/5% CO2 incubator for 18 h, 3 uL of Dye Loading Buffer was transferred to the assay plate by a Flying Reagent Dispenser. The assay plates were incubated at 37 C for 1h. For antagonist mode, 23 nL of compounds dissolved in DMSO, positive controls or DMSO only was transferred to the assay plate by a pin tool. After 5 min incubation at room temperature, 1.5 uL of 4-Iodo-2,5-dimethoxy-alpha-methylbenzeneethanamine hydrochloride (DOI) at 4nM was added to each well. The fluorescence intensity in the plates was measured using FDSS 7000EX kinetic plate reader for 3 min at 1 sec intervals.
# Potency is read from the fitted curve at half-maximal effect.
# 5-hydroxytryptamine receptor 2A (Homo sapiens), sequence (P28223 whole entry, looked up): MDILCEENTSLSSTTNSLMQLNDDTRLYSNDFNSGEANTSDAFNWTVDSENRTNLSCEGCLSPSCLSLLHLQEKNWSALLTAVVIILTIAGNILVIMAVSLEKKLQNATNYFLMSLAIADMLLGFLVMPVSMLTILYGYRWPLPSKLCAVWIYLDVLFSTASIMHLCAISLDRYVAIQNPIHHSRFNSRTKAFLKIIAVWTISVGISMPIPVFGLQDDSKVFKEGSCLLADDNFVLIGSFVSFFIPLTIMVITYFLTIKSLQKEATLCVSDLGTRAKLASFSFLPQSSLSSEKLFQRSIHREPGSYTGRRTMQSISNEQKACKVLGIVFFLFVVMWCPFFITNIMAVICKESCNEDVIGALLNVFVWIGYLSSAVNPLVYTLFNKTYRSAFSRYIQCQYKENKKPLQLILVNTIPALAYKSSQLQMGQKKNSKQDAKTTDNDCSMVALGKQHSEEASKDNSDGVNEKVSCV
SMILES,Potency,"activity, negative = inhibition"
C=C(C)C(=O)OCC(CC)(COC(=O)C(=C)C)COC(=O)C(=C)C,inactive,
CN(C)Cc1cc(CN(C)C)c(O)c(CN(C)C)c1,inactive,
Cc1cc(C)c(O)c(C)c1,inactive,
O=C=NCCCCCCN=C=O,inactive,
CCCCCCCCCCCCN,5.94 µM (active) and inactive,
CC(C)CC(=O)CC(C)CC(C)C (stereo not given),,-0.794% (inactive)
CN(C)CCOC(C)(c1ccccc1)c1ccccn1 (stereo not given),inactive,
CC1=C(C)S(=O)(=O)CCS1(=O)=O,inactive,
C=C(C)C(=O)O[C@H]1C[C@@H]2CC[C@@]1(C)C2(C)C,inactive,
C/C=C/C=C/C(=O)O,inactive,
O=C(O)CC(O)C(=O)O (stereo not given),inactive,
CCN(CC)C(=O)c1cccc(C)c1,inactive,
O=CCCCC=O,inactive,
CC/C(C)=N/O,,1.01% (inactive)
c1ccc2c(c1)ccc1cc3c(ccc4ccccc43)cc12,inactive,
CCCC(C)=O,inactive,
c1ccc2[nH]ccc2c1,inactive,
CCOC(=O)/C=C\C(=O)OCC,inactive,
CCC(C)(O)CCCC(C)C (stereo not given),inactive,
O=c1c(O)c(-c2ccc(O)c(O)c2)oc2cc(O)cc(O)c12,inactive,

SMILES,Potency,"activity, negative = inhibition"
O=S(=O)(O)c1ccc2cc(O)ccc2c1,inactive,
O=C(c1ccccc1)C(O)c1ccccc1 (stereo not given),inactive and 729 nM (active),
CC(C)=CCCC(C)CCO (stereo not given),inactive,
O=c1[nH]c(=O)n([C@H]2C[C@H](O)[C@@H](CO)O2)cc1Br,inactive,
C=C(C)C(=O)OCCOC(=O)C(=C)C,,-0.847% (inactive)
CC(=O)c1ccccc1,inactive,
O=[Se](O)O,,3.34% [at 12.7 µM] (inactive)
c1ccc2scnc2c1,inactive,
C=CC(C)(C)C,,8.63% (inactive)
CCc1cccc(O)c1,inactive,
O=CCc1ccccc1,,-1.32% (inactive)
CCCCCCCCCCCC(=O)OC,inactive,
COc1ccc(C(Cl)=C(c2ccc(OC)cc2)c2ccc(OC)cc2)cc1,inactive,
COC(=O)CC(=O)OC,,10% (inactive)
NC(=O)/N=N/C(N)=O,,13.1% (inactive)
CCCCCCCCCCCCCO,,8.83% (inactive)
CCCCCC1=CCCC1=O,inactive,
CCCCCCCCCC(=O)O,inactive,
Cc1ccc(O)cc1,inactive,
CC(=O)OCCC(C)C,inactive,

# Reference: PubChem BioAssay (Tox21)
